Source: PMC7862700, “An all-to-all approach to the identification of sequence-specific readers for epigenetic DNA modifications on cytosine”

Tests used:
Test in all cases: DAPPL (digital affinity profiling via proximity ligation, sequencing); 10 mM Tris-HCl pH 7.5, 50 mM NaCl, 1 mM DTT, 4% glycerol, room temperature, 30 min; GST-TFs on glutathione beads, 16-mer random dsDNA library, 0.1% formaldehyde crosslink after washing; high values mean tight binding
FLI1 = molecular target: T1, FLI1 (Homo sapiens, UniProt Q01543 1-452); settings: protein: recombinant; tags: N-terminal GST; dsDNA, one strand shown
T1 sequence: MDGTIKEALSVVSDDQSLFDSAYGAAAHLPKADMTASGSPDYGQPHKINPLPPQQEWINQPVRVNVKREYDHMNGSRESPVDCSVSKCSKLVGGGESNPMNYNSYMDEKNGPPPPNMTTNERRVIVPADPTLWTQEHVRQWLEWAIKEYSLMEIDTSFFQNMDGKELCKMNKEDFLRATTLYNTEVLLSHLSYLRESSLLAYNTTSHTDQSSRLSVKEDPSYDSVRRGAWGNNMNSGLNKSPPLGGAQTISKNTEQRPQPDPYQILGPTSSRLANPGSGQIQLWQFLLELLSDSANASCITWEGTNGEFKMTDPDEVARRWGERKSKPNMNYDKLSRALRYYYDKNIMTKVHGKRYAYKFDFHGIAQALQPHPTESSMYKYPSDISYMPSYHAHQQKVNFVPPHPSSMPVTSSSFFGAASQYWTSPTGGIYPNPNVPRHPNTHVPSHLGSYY
In short: (§1)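 In yeast, human transcription factors were expressed with a GST fusion, then pulled down on glutathione beads and given DNA barcodes. Pooled with a tag-only sample, they were exposed to 200 nmole of a 16-mer random double-stranded DNA library (Tris/NaCl/DTT/glycerol buffer, room temperature, 30 min), washed, crosslinked with 0.1% formaldehyde, proximity-ligated using BsaI/T4 ligase for 1 h at 37 °C, PCR-amplified and read on an Illumina NextSeq500. Each hexamer's frequency of reads for a factor, divided by the matching frequency for the tag-only sample, gives the binding signal.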

GABPA = molecular target: T2, GABPA (Homo sapiens, UniProt Q06546 1-454); settings: protein: recombinant; tags: N-terminal GST; dsDNA, one strand shown
T2 sequence: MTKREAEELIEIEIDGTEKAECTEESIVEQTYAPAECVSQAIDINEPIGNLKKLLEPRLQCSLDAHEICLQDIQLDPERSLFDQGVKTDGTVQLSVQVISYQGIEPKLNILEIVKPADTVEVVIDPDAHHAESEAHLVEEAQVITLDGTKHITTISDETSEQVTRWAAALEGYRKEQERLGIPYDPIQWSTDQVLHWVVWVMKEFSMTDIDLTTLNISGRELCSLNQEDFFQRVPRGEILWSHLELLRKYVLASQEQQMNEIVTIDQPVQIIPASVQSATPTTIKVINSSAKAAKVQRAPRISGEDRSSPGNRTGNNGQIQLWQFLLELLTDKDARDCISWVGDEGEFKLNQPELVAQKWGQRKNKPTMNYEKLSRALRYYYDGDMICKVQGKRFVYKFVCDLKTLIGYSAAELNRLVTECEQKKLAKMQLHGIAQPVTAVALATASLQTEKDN
In short: as §1

ERG = molecular target: T3, ERG (Homo sapiens, UniProt P11308 1-479); settings: protein: recombinant; tags: N-terminal GST; dsDNA, one strand shown
T3 sequence: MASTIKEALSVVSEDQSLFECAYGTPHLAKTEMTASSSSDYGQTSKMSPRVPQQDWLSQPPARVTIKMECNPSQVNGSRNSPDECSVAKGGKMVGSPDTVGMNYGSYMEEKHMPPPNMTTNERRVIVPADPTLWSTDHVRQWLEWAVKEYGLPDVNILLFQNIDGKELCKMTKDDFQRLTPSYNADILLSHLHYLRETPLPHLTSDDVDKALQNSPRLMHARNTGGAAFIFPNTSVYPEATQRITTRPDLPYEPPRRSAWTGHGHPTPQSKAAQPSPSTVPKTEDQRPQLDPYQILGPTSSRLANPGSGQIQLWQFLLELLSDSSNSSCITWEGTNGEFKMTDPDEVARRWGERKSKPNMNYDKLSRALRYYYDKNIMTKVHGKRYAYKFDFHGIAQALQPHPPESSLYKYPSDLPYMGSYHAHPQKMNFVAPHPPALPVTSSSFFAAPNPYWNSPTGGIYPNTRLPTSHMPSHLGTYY
In short: as §1

ELF1 = ELF1 (Homo sapiens, UniProt P32519 1-619); settings: protein: recombinant; tags: N-terminal GST; dsDNA, one strand shown
Chain of ELF1 (P32519 whole entry): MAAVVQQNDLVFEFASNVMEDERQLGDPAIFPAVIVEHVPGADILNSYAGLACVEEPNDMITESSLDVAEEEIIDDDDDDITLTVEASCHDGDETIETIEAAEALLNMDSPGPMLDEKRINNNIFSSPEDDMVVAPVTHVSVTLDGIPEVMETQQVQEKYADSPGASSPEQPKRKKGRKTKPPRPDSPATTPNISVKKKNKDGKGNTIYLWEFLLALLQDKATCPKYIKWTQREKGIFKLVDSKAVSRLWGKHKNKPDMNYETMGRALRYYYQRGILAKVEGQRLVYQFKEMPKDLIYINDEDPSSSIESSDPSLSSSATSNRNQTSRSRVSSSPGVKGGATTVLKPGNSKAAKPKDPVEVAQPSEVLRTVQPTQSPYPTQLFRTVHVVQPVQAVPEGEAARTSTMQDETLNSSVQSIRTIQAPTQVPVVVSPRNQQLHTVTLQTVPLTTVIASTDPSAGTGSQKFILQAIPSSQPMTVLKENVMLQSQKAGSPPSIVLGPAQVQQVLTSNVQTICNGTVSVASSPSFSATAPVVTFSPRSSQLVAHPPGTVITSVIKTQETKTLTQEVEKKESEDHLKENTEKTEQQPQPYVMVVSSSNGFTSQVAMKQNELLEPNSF
In short: as §1

EHF = molecular target: T4, EHF (Homo sapiens, UniProt Q9NZC4 1-300); settings: protein: recombinant; tags: N-terminal GST; dsDNA, one strand shown
T4 sequence: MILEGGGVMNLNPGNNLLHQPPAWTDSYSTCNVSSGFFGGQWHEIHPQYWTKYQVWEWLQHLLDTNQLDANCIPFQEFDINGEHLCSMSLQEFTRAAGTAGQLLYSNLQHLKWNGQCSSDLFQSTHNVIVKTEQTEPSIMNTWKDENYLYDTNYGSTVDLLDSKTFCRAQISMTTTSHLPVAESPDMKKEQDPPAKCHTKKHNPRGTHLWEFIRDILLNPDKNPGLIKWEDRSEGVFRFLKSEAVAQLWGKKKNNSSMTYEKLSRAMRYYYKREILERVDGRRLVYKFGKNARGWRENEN
In short: as §1

ELK3 = molecular target: T5, ELK3 (Homo sapiens, UniProt P41970 1-407); settings: protein: recombinant; tags: N-terminal GST; dsDNA, one strand shown
T5 sequence: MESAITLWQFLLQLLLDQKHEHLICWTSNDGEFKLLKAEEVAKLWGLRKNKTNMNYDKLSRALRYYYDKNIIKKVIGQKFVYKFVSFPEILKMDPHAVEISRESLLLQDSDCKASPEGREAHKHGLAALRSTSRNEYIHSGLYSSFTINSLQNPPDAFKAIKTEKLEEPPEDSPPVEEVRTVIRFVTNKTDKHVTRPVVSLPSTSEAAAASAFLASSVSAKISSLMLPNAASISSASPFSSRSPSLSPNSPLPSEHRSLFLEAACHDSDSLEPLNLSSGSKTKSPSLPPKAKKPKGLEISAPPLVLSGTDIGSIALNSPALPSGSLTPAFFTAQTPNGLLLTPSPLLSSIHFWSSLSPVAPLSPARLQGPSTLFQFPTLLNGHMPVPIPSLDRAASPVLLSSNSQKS
In short: as §1

FEV = molecular target: T6, FEV (Homo sapiens, UniProt Q99581 1-238); settings: protein: recombinant; tags: N-terminal GST; dsDNA, one strand shown
T6 sequence: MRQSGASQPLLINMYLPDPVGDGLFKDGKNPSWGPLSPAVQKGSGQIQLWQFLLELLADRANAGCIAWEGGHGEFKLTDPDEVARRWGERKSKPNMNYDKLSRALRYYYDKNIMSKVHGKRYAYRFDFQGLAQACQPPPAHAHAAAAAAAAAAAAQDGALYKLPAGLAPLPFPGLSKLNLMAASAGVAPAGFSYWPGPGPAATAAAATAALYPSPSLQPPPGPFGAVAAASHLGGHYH
In short: as §1

ETV5 = ETV5 (Homo sapiens, UniProt P41161 1-510); settings: protein: recombinant; tags: N-terminal GST; dsDNA, one strand shown
Chain of ETV5 (P41161 whole entry): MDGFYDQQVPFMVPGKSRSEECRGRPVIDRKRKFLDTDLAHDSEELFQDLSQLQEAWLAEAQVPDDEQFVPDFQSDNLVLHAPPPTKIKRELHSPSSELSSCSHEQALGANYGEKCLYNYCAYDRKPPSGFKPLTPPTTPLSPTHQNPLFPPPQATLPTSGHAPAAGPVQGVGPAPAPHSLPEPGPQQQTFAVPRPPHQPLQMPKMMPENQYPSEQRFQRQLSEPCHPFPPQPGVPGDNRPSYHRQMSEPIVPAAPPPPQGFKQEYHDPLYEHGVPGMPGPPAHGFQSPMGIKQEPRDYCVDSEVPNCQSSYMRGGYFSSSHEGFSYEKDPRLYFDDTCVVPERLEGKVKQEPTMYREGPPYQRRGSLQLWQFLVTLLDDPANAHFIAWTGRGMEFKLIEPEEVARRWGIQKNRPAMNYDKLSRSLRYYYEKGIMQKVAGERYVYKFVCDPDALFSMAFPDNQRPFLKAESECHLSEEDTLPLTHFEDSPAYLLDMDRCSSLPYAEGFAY
In short: as §1

HSF1 = HSF1 (Homo sapiens, UniProt Q00613 1-529); settings: protein: recombinant; tags: N-terminal GST; chain copies: 3; dsDNA, one strand shown
Chain of HSF1 (Q00613 whole entry): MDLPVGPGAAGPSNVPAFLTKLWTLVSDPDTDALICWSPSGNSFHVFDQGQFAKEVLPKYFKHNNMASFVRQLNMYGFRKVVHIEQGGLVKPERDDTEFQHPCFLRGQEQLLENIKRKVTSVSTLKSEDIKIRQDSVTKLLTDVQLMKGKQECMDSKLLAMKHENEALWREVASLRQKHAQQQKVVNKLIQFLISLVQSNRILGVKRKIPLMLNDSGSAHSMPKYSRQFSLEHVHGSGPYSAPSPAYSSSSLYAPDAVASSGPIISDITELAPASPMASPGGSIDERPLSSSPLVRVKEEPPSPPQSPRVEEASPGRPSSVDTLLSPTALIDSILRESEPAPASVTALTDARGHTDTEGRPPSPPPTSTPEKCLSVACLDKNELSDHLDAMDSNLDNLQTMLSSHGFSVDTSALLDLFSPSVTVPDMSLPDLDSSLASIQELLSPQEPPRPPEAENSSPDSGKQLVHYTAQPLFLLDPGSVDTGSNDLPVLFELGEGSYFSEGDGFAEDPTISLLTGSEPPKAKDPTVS
In short: as §1

ELF4 = ELF4 (Homo sapiens, UniProt Q99607 1-663); settings: protein: recombinant; tags: N-terminal GST; dsDNA, one strand shown
Chain of ELF4 (Q99607 whole entry): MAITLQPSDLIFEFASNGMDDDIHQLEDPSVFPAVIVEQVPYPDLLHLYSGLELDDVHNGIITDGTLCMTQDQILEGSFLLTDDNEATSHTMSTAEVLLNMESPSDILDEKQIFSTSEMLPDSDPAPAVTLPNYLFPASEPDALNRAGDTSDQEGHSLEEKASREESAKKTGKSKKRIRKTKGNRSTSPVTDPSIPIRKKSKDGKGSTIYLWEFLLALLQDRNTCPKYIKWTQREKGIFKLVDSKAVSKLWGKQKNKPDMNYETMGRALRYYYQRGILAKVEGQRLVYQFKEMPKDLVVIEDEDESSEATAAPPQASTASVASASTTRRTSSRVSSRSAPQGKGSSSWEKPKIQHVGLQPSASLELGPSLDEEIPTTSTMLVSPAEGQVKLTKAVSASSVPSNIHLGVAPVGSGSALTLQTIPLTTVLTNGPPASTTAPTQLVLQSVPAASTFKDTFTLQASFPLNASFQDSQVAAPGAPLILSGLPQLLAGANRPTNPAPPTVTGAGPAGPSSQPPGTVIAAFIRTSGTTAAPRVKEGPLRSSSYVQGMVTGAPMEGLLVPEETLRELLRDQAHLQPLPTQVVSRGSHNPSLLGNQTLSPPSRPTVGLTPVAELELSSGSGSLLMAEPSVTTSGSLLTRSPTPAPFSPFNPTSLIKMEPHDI
In short: as §1

ELK4 = molecular target: T7, ELK4 (Homo sapiens, UniProt P28324-2 1-405); settings: protein: recombinant; tags: N-terminal GST; dsDNA, one strand shown
T7 sequence: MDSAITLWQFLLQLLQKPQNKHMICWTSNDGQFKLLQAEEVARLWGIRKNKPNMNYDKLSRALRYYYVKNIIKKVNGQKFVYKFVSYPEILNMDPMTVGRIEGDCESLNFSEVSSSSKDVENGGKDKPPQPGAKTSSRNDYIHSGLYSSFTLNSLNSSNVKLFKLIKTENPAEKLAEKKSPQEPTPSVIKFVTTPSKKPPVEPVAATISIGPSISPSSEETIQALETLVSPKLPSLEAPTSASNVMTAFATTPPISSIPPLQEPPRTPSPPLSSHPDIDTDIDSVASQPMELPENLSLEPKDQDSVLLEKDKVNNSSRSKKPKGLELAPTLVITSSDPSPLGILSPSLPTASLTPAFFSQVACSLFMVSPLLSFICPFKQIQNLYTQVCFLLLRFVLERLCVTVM
In short: as §1

CRX = CRX (Homo sapiens, UniProt O43186 1-299); settings: protein: recombinant; tags: N-terminal GST; dsDNA, one strand shown
Chain of CRX (O43186 whole entry): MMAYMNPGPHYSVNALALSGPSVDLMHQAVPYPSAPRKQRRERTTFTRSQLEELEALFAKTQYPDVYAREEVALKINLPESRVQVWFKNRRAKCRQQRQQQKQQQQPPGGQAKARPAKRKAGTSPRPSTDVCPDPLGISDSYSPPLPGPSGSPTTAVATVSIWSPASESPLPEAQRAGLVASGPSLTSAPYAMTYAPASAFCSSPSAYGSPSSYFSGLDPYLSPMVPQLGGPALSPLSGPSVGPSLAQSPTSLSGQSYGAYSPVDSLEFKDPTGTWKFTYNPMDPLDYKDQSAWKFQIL
In short: as §1

ETV1 = ETV1 (Homo sapiens, UniProt P50549 1-477); settings: protein: recombinant; tags: N-terminal GST; dsDNA, one strand shown
Chain of ETV1 (P50549 whole entry): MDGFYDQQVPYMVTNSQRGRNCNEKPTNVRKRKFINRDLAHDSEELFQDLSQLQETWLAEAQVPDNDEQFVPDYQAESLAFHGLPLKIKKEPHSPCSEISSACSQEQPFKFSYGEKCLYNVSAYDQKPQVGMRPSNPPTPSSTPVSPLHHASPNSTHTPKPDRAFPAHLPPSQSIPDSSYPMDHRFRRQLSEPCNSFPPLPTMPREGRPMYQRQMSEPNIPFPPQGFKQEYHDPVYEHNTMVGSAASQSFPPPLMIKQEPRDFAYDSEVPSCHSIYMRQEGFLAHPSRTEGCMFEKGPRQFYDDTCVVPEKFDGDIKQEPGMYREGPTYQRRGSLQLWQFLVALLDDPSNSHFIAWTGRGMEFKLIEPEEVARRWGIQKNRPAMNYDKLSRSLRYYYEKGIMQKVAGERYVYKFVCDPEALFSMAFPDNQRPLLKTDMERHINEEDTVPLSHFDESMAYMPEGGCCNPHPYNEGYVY
In short: as §1

ELK1 = molecular target: T8, ELK1 (Homo sapiens, UniProt P19419 1-428); settings: protein: recombinant; tags: N-terminal GST; dsDNA, one strand shown
T8 sequence: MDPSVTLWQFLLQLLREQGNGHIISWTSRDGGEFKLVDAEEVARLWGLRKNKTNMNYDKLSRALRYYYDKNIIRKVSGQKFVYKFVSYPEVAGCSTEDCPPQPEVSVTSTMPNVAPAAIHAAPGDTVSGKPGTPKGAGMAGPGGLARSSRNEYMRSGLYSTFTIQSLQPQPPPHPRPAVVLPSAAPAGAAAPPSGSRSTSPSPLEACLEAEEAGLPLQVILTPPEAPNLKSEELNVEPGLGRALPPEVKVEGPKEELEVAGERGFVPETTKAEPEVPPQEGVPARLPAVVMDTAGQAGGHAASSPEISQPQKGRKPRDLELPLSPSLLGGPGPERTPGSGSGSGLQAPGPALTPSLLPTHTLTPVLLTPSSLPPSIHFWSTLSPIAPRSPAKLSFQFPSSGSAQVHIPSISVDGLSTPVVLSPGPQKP
In short: as §1

SPI1 = SPI1 (Homo sapiens, UniProt P17947 1-270); settings: protein: recombinant; tags: N-terminal GST; dsDNA, one strand shown
In short: as §1

SPIB = SPIB (Homo sapiens, UniProt Q01892 1-262); settings: protein: recombinant; tags: N-terminal GST; dsDNA, one strand shown
Chain of SPIB (Q01892 whole entry): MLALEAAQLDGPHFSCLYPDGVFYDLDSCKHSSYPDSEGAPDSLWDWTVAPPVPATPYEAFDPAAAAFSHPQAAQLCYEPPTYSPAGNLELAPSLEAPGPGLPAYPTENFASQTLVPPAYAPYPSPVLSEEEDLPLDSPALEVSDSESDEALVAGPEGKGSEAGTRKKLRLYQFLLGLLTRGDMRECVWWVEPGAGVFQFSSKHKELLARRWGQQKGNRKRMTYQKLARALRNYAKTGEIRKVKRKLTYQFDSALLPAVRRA
In short: as §1

ETV2 = molecular target: T9, ETV2 (Homo sapiens, UniProt O00321 1-342); settings: protein: recombinant; tags: N-terminal GST; dsDNA, one strand shown
T9 sequence: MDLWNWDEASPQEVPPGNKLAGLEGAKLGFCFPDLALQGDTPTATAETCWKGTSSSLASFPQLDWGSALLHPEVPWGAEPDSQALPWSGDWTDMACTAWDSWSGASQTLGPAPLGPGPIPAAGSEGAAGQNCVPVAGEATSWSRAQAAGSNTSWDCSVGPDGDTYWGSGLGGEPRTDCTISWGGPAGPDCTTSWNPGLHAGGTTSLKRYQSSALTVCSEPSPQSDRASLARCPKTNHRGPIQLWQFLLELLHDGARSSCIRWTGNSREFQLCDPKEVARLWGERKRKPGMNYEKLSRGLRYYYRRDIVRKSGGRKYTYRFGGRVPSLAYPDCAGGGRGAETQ
In short: as §1

ELF3 = molecular target: T10, ELF3 (Homo sapiens, UniProt P78545 1-371); settings: protein: recombinant; tags: N-terminal GST; dsDNA, one strand shown
T10 sequence: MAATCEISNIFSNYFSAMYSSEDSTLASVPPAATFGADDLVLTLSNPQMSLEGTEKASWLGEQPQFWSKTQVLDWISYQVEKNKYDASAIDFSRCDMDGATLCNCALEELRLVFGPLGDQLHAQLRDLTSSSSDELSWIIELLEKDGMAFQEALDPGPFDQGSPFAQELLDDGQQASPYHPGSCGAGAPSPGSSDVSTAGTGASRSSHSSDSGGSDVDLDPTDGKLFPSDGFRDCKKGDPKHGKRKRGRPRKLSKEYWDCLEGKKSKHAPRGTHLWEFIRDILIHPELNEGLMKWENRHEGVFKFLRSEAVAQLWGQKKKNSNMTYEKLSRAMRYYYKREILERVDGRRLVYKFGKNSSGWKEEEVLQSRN
In short: as §1

Row | Sequence | binding signal (FLI1) | binding signal (GABPA) | binding signal (ERG) | binding signal (ELF1) | binding signal (EHF) | binding signal (ELK3) | binding signal (FEV) | binding signal (ETV5) | binding signal (HSF1) | binding signal (ELF4) | binding signal (ELK4) | binding signal (CRX) | binding signal (ETV1) | binding signal (ELK1) | binding signal (SPI1) | binding signal (SPIB) | binding signal (ETV2) | binding signal (ELF3)
1 | AGGGCT | 1.03 fold enrichment (6-mer frequency, TF over GST control) | 1.05 fold enrichment (6-mer frequency, TF over GST control) | 1.07 fold enrichment (6-mer frequency, TF over GST control) | 1.01 fold enrichment (6-mer frequency, TF over GST control) | 1.04 fold enrichment (6-mer frequency, TF over GST control) | 1.08 fold enrichment (6-mer frequency, TF over GST control) | 1.03 fold enrichment (6-mer frequency, TF over GST control) | 1.06 fold enrichment (6-mer frequency, TF over GST control) | 1.03 fold enrichment (6-mer frequency, TF over GST control) | 1.07 fold enrichment (6-mer frequency, TF over GST control) | 1.02 fold enrichment (6-mer frequency, TF over GST control) | 1.26 fold enrichment (6-mer frequency, TF over GST control) | 1.11 fold enrichment (6-mer frequency, TF over GST control) |  |  |  |  | 
2 | CGATCG | 1.18 fold enrichment (6-mer frequency, TF over GST control) | 1.14 fold enrichment (6-mer frequency, TF over GST control) | 1.1 fold enrichment (6-mer frequency, TF over GST control) | 1.13 fold enrichment (6-mer frequency, TF over GST control) | 1.07 fold enrichment (6-mer frequency, TF over GST control) |  | 1.03 fold enrichment (6-mer frequency, TF over GST control) | 1.03 fold enrichment (6-mer frequency, TF over GST control) | 1.09 fold enrichment (6-mer frequency, TF over GST control) | 1.04 fold enrichment (6-mer frequency, TF over GST control) | 1.13 fold enrichment (6-mer frequency, TF over GST control) |  | 1.03 fold enrichment (6-mer frequency, TF over GST control) | 1.12 fold enrichment (6-mer frequency, TF over GST control) | 1.02 fold enrichment (6-mer frequency, TF over GST control) | 1.03 fold enrichment (6-mer frequency, TF over GST control) | 1.12 fold enrichment (6-mer frequency, TF over GST control) | 1.08 fold enrichment (6-mer frequency, TF over GST control)
